# Out of some 5,500 compounds screened, about 2,000 (36%) were called active. Roughly 18% stayed inconclusive and do not appear here. The list shows a part of the results. Values without a mark were called inactive. Cut-off read from the data, not from the text of the source: active = normalized growth mostly below about 0.91 (no sharp cut-off); inconclusive = no clear call, values can overlap the other calls; inactive = mostly above about 0.92.
# Test: chemical genetic growth profiling, strain panel (AID 1159580);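 note: tested at 20 µM; growth read once vehicle control cultures reached saturation at 30 °C; 1 = growth at the plate median or of vehicle wells; lower values mean less growth of the strain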
# Details: S. cerevisiae deletion strains, growth OD
# [1] = locus YAL013W, strain DEP1, active compounds read low
# [2] = locus YBR229C, strain ROT2, active compounds read low
# [3] = locus YDL101C, strain DUN1, active compounds read low
# [4] = locus YDR150W, strain NUM1, active compounds read low
# [5] = locus YEL061C, strain CIN8, active compounds read low
# [6] = locus YGR078C, strain PAC10, active compounds read low
# [7] = locus YHR030C, strain SLT2, active compounds read low
# [8] = locus YHR087W, strain rtc3, active compounds read low
# [9] = locus YJL187C, strain SWE1, active compounds read low
# [10] = locus YJR043C, strain POL32, active compounds read low
# [11] = locus YJR075W, strain HOC1, active compounds read low
# [12] = locus YLR039C, strain RIC1, active compounds read low
# [13] = locus YLR058C, strain SHM2 (second series), active compounds read low
# [14] = locus YLR085C, strain ARP6, active compounds read low
# [15] = locus YLR262C, strain YPT6, active compounds read low
# [16] = locus YML094W, strain GIM5, active compounds read low
# [17] = locus YMR219W, strain ESC1, active compounds read low
# [18] = locus YMR263W, strain SAP30, active compounds read low
# [19] = locus YNL153C, strain GIM3, active compounds read low
# [20] = locus YNL298W, strain CLA4 (second series), active compounds read low
# [21] = locus YNL322C, strain KRE1, active compounds read low
# [22] = locus YNR030W, strain Alg12, active compounds read low
# [23] = locus YPL055C, strain LGE1, active compounds read low
# [24] = locus YPL241C, strain CIN2, active compounds read low
# [25] = locus YPR135W, strain CTF4, active compounds read low
# [26] = locus YAR019C, strain CDC15, active compounds read low
# [27] = locus YBL105C, strain PKC1, active compounds read low
# [28] = locus YBR135W, strain CKS1, active compounds read low
# [29] = locus YBR136W, strain MEC1, active compounds read low
# [30] = locus YBR160W, strain CDC28, active compounds read low
# [31] = locus YDL017W, strain CDC7, active compounds read low
# [32] = locus YDL028C, strain MPS1, active compounds read low
# [33] = locus YDL108W, strain KIN28, active compounds read low
# [34] = locus YDL132W, strain cdc53, active compounds read low
# [35] = locus YDL214C, strain PRR2, active compounds read low
# [36] = locus YDR052C, strain DBF4, active compounds read low
# [37] = locus YDR054C, strain cdc34, active compounds read low
# [38] = locus YDR226W, strain ADK1, active compounds read low
# [39] = locus YDR477W, strain SNF1, active compounds read low
# [40] = locus YER123W, strain YCK3, active compounds read low
# [41] = locus YER133W, strain GLC7, active compounds read low
# [42] = locus YFL009W, strain cdc4, active compounds read low
# [43] = locus YFL029C, strain CAK1, active compounds read low
# [44] = locus YFR003C, strain YPI1, active compounds read low
# [45] = locus YFR019W, strain FAB1, active compounds read low
# [46] = locus YFR028C, strain CDC14, active compounds read low
# [47] = locus YGR040W, strain KSS1, active compounds read low
# [48] = locus YGR052W, strain FMP48, active compounds read low
# [49] = locus YGR092W, strain DBF2, active compounds read low
# [50] = locus YHR079C, strain IRE1, active compounds read low
# [51] = locus YHR082C, strain KSP1, active compounds read low
# [52] = locus YHR205W, strain SCH9, active compounds read low
# [53] = locus YIL147C, strain SLN1, active compounds read low
# [54] = locus YJL095W, strain BCK1, active compounds read low
# [55] = locus YJL128C, strain PBS2, active compounds read low
# [56] = locus YJL157C, strain FAR1, active compounds read low
# [57] = locus YJR016C, strain ILV3, active compounds read low
# [58] = locus YJR066W, strain TOR1 (second series), active compounds read low
# [59] = locus YJR066W, strain TOR1, active compounds read low
# [60] = locus YKL048C, strain ELM1, active compounds read low
# [61] = locus YKL067W, strain YNK1, active compounds read low
# [62] = locus YKL101W, strain HSL1, active compounds read low
# [63] = locus YKL193C, strain SDS22, active compounds read low
# [64] = locus YKL203C, strain TOR2, active compounds read low
# [65] = locus YLR113W, strain HOG1, active compounds read low
# [66] = locus YLR133W, strain CKI1, active compounds read low
# [67] = locus YLR403W, strain SFP1, active compounds read low
# [68] = locus YML070W, strain DAK1, active compounds read low
# [69] = locus YMR001C, strain CDC5, active compounds read low
# [70] = locus YMR205C, strain PFK2 (second series), active compounds read low
# [71] = locus YMR277W, strain FCP1, active compounds read low
# [72] = locus YNL006W, strain LST8, active compounds read low
# [73] = locus YNL020C, strain ARK1, active compounds read low
# [74] = locus YNL161W, strain CBK1, active compounds read low
# [75] = locus YNL183C, strain NPR1, active compounds read low
# [76] = locus YNL207W, strain RIO2, active compounds read low
# [77] = locus YNL222W, strain SSU72, active compounds read low
# [78] = locus YNL307C, strain MCK1 (second series), active compounds read low
# [79] = locus YOL078W, strain AVO1, active compounds read low
# [80] = locus YOL136C, strain PFK27, active compounds read low
# [81] = locus YOR061W, strain CKA2, active compounds read low
# [82] = locus YOR119C, strain RIO1, active compounds read low
# [83] = locus YOR231W, strain MKK1, active compounds read low
# [84] = locus YOR329C, strain SCD5, active compounds read low
# [85] = locus YPL031C, strain PHO85, active compounds read low
# [86] = locus YPL153C, strain RAD53, active compounds read low
# [87] = locus YPL204W, strain HRR25, active compounds read low
# [88] = locus YPL209C, strain IPL1, active compounds read low
# [89] = locus YPL256C, strain CLN2, active compounds read low
# [90] = locus YPR025C, strain CCL1, active compounds read low
# [91] = locus YPR106W, strain ISR1, active compounds read low
# [92] = locus YPR111W, strain DBF20, active compounds read low
# [93] = strain NNK1, active compounds read low
# [94] = strain TSCII, active compounds read low
compound,measurement,setting,value
N#C/C(=C\c1ccc(Oc2ccccc2)nc1)S(=O)(=O)c1ccccc1,normalized growth,[1],0.996
same,normalized growth,[2],1
same,normalized growth,"locus YCL061C, strain MRC1, active compounds read low",0.976
same,normalized growth,[3],1
same,normalized growth,[4],0.984
same,normalized growth,[5],1.01
same,normalized growth,[6],1
same,normalized growth,[7],0.978
same,normalized growth,[8],1
same,normalized growth,[9],0.993
same,normalized growth,[10],0.981
same,normalized growth,[11],0.99
same,normalized growth,"locus YKL190W, strain CNB1, active compounds read low",1
same,normalized growth,[12],0.95
same,normalized growth,[13],1.01
same,normalized growth,[14],0.998
same,normalized growth,[15],1.02
same,normalized growth,[16],1.02
same,normalized growth,[17],1
same,normalized growth,[18],0.956
same,normalized growth,"locus YMR307W, strain GAS1, active compounds read low",0.884
same,normalized growth,[19],0.993
same,normalized growth,[20],0.939
same,normalized growth,[21],1
same,normalized growth,[22],0.997
same,normalized growth,"locus YOL006C, strain TOP1, active compounds read low",0.922
same,normalized growth,[23],0.988
same,normalized growth,[24],0.996
same,normalized growth,[25],0.955
N#C/C(=C\c1cccn1-c1ccc(OC(F)(F)F)cc1)S(=O)(=O)c1ccccc1,normalized growth,[1],1.05
same,normalized growth,[2],1
same,normalized growth,[3],0.982
same,normalized growth,[4],1.03
same,normalized growth,[5],1.02
same,normalized growth,[6],1.02
same,normalized growth,[7],1.04
same,normalized growth,[8],1.02
same,normalized growth,[9],1.01
same,normalized growth,[10],0.986
same,normalized growth,[11],0.988
same,normalized growth,[12],1
same,normalized growth,[13],0.995
same,normalized growth,[14],1.23 [resistant] (active)
same,normalized growth,[15],0.976
same,normalized growth,[16],1.07
same,normalized growth,[17],1.01
same,normalized growth,[18],1
same,normalized growth,[19],1.03
same,normalized growth,[20],1.03
same,normalized growth,[21],1
same,normalized growth,[22],1.05
same,normalized growth,[23],1.14
same,normalized growth,[24],1.09
same,normalized growth,[25],1.38 [resistant] (active)
CC1(C)OC(=O)C(=Cc2cccn2-c2ccc(OC(F)(F)F)cc2)C(=O)O1,normalized growth,[26],0.966
same,normalized growth,[27],0.995
same,normalized growth,[28],0.996
same,normalized growth,[29],0.987
same,normalized growth,[30],0.985
same,normalized growth,[31],0.999
same,normalized growth,[32],0.972
same,normalized growth,[3],0.979
same,normalized growth,[33],0.989
same,normalized growth,[34],0.99
same,normalized growth,[35],0.899
same,normalized growth,[36],0.989
same,normalized growth,[37],0.972
same,normalized growth,[38],0.963
same,normalized growth,[39],0.898
same,normalized growth,[40],0.884
same,normalized growth,[41],0.944
same,normalized growth,[42],0.96
same,normalized growth,[43],0.967
same,normalized growth,[44],0.993
same,normalized growth,[45],0.942
same,normalized growth,[46],0.964
same,normalized growth,[47],0.91
same,normalized growth,[48],0.921
same,normalized growth,[49],0.881
same,normalized growth,[7],0.673 (active)
same,normalized growth,[50],0.875
same,normalized growth,[51],0.861
same,normalized growth,[52],0.801
same,normalized growth,[53],0.976
same,normalized growth,[54],0.832
same,normalized growth,[55],0.918
same,normalized growth,[56],0.948
same,normalized growth,[57],0.979
same,normalized growth,[58],0.987
same,normalized growth,[59],0.829
same,normalized growth,[60],0.931
same,normalized growth,[61],0.915
same,normalized growth,[62],0.89
same,normalized growth,[63],0.973
same,normalized growth,[64],0.989
same,normalized growth,[65],0.768 (active)
same,normalized growth,[66],0.923
same,normalized growth,[67],0.92
same,normalized growth,[68],0.909
same,normalized growth,[69],0.97
same,normalized growth,[70],0.93
same,normalized growth,[71],0.954
same,normalized growth,[72],0.975
same,normalized growth,[73],0.922
same,normalized growth,[74],0.982
same,normalized growth,[75],0.894
same,normalized growth,[76],0.986
same,normalized growth,[77],0.98
same,normalized growth,[78],0.887
same,normalized growth,[79],0.973
same,normalized growth,[80],0.908
same,normalized growth,[81],0.916
same,normalized growth,[82],0.936
same,normalized growth,[83],0.827
same,normalized growth,[84],0.986
same,normalized growth,[85],0.914
same,normalized growth,[86],0.916
same,normalized growth,[87],0.923
same,normalized growth,[88],0.991
same,normalized growth,[89],0.782 (active)
same,normalized growth,[90],1
same,normalized growth,[91],0.967
same,normalized growth,[92],0.939
same,normalized growth,[93],0.976
same,normalized growth,[94],0.968
CC1(C)OC(=O)C(=Cc2cccn2-c2ccc(C(F)(F)F)cc2)C(=O)O1,normalized growth,[26],1.01
same,normalized growth,[27],1.03
same,normalized growth,[28],1.04
same,normalized growth,[29],1.03
same,normalized growth,[30],1.02
same,normalized growth,[31],1.04
same,normalized growth,[32],1.01
same,normalized growth,[3],1
same,normalized growth,[33],1.02
same,normalized growth,[34],1.03
same,normalized growth,[35],0.913
same,normalized growth,[36],1.01
same,normalized growth,[37],1.02
same,normalized growth,[38],1.03
same,normalized growth,[39],0.908
same,normalized growth,[40],0.896
same,normalized growth,[41],0.963
same,normalized growth,[42],1.02
same,normalized growth,[43],0.998
same,normalized growth,[44],1.03
same,normalized growth,[45],0.941
same,normalized growth,[46],0.999
same,normalized growth,[47],0.921
same,normalized growth,[48],0.954
same,normalized growth,[49],0.921
same,normalized growth,[7],0.686 (active)
same,normalized growth,[50],0.86
same,normalized growth,[51],0.901
same,normalized growth,[52],0.775
same,normalized growth,[53],1.02
same,normalized growth,[54],0.844
same,normalized growth,[55],0.931
same,normalized growth,[56],0.946
same,normalized growth,[57],1.01
same,normalized growth,[58],0.958
same,normalized growth,[59],0.844
same,normalized growth,[60],0.88
same,normalized growth,[61],0.912
same,normalized growth,[62],0.885
same,normalized growth,[63],1.02
same,normalized growth,[64],1.01
same,normalized growth,[65],0.711 (active)
same,normalized growth,[66],0.916
same,normalized growth,[67],0.898
same,normalized growth,[68],0.912
same,normalized growth,[69],1
same,normalized growth,[70],0.93
same,normalized growth,[71],1
same,normalized growth,[72],1
same,normalized growth,[73],0.914
same,normalized growth,[74],1.03
same,normalized growth,[75],0.917
same,normalized growth,[76],1.03
same,normalized growth,[77],1.02
same,normalized growth,[78],0.859
same,normalized growth,[79],1.01
same,normalized growth,[80],0.884
same,normalized growth,[81],0.818
same,normalized growth,[82],0.944
same,normalized growth,[83],0.83
same,normalized growth,[84],1.03
same,normalized growth,[85],0.917
same,normalized growth,[86],0.901
same,normalized growth,[87],0.905
same,normalized growth,[88],1.03
same,normalized growth,[89],0.777 (active)
same,normalized growth,[90],1.03
same,normalized growth,[91],0.99
same,normalized growth,[92],0.964
same,normalized growth,[93],0.988
same,normalized growth,[94],0.991

# Reference: PubChem BioAssay AID1159580 (chemical genetic matrix, 2015)
